Measured values from PubChem BioAssay.
Active and inactive are the calls of the source. Unless noted, no rule for the calls is given here.

Tests used:
[1] = system: Wnt5a (protein binding on small-molecule microarray); test: small molecules binding Wnt5a protein – biophysical, small-molecule microarray, 635/667 nm fluorescence, primary screen (AID 1142); conditions: 635 nm fluorescence, higher = more signal;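 also: fluorescence read at 667 nm with signal to noise per printed feature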
[2] = ATP-based viability of Huh7 replicon cells – cell-based, CellTiter-Glo luminescence, basal, 48 h, cytotoxicity control for HCV replication inhibitor project, primary screen (AID 1143); conditions: higher = more signal, called active from +8 up or from −8 down;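 also: Huh7 hepatoma cells carrying a hepatitis C replication reporter with no stimulus; test concentration not given here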
[3] = Pseudomonas biofilm growth suppression – PAO1 strain, BacTiter-Glo luminescence, LB-PBS, primary screen (AID 1144); conditions: P. aeruginosa PAO1 biofilm, 12 h, higher = more signal
[4] = basal CRE-LacZ reporter activity in PC12 – cell-based, unstimulated, primary screen (AID 1145); conditions: no forskolin, luminescence, 4.5 h, higher = more signal, called active from +8 up or from −8 down
[5] = forskolin-driven CRE-LacZ activity in PC12 – cell-based, CRE-LacZ reporter, forskolin-stimulated, primary screen (AID 1146); conditions: luminescence, 4.5 h, higher = more signal, called active from +8 up or from −8 down;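 also: PC12 cells with 6xCRE LacZ reporter stimulated by forskolin 10 µM; beta-galactosidase reporter signal reflecting CREB driven transcription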
[6] = target: Streptavidin (Streptomyces avidinii) (UniProt P22629); test: compounds binding control protein streptavidin – biophysical, small-molecule microarray, 635/667 nm fluorescence, artefact control for SMM compound annotation, primary screen (AID 1147); conditions: higher = more signal;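 also: signal reflects streptavidin binding to arrayed compounds as a control protein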
[7] = probe aInhba binding on compound microarray – biochemical, small-molecule microarray, 635/667 nm fluorescence, primary screen (AID 1148); conditions: higher = more signal;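 also: score merges 667nm spot fluorescence with signal-to-noise for antibody binding to printed compounds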
[8] = target: Torsin-1A (Homo sapiens) (UniProt O14656); test: TOR1A wild-type binding on microarray – cell lysate, small-molecule microarray, lysate, 635/667 nm, primary screen (AID 1149); conditions: COS7 hTOR1A-WT lysate, 635 nm fluorescence, higher = more signal
[9] = target: Torsin-1A (Homo sapiens) (UniProt O14656); test: torsin A mutant lysate binding on microarrays – cell lysate, small-molecule microarray, COS7 lysate, 635/667 nm fluorescence, primary screen (AID 1150); conditions: COS7 hTOR1A mutant lysate, 635 nm fluorescence, higher = more signal;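 also: score pools 667 nm emission and signal to noise measuring lysate protein binding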
[10] = system: Sonic hedgehog protein (Shh); test: Sonic hedgehog microarray binding compounds – biochemical, small-molecule microarray, 635/667 nm fluorescence, primary screen (AID 1151); conditions: 635 nm fluorescence, higher = more signal;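 also: Shh protein binding to compounds spotted on small-molecule microarray slides; score combines spot fluorescence intensity with signal-to-noise across triplicate slides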
[11] = optical density shifts of acrAB sulA E. coli – strain DRC41, OD650, 48 h, E. coli filamentation inducer project, primary screen (AID 1152); conditions: higher = more signal, called active from +8 up or from −8 down;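 also: E. coli MC1000 strain DRC41 lacking acrAB efflux pump and sulA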
[12] = probe aLefty1 binding on compound microarray – biochemical, small-molecule microarray, 635/667 nm fluorescence, primary screen (AID 1153); conditions: higher = more signal;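 also: score merges spot fluorescence with signal-to-noise ratio from the scanned slide images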
[13] = plasmodial surface anion channel blockers, osmotic lysis – cell-based, P. falciparum Indochina, OD700, 1 h, primary screen (AID 1154); conditions: P. falciparum Indochina infected RBC osmotic lysis, higher = more signal, called active from +8 up or from −8 down
[14] = plasmodial surface anion channel blockers, osmotic lysis – cell-based, P. falciparum Indochina, OD700, 2 h, primary screen (AID 1155);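 also: lysis reports solute entry through the parasite surface anion channel PSAC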; conditions: P. falciparum Indochina infected erythrocytes, higher = more signal, called active from +8 up or from −8 down
[15] = changes in parasitized red cell lysis, either direction – P. falciparum Indochina, OD700, 3 h, PSAC antagonist project, primary screen (AID 1156); conditions: P. falciparum-infected erythrocytes, osmotic lysis, higher = more signal, called active from +8 up or from −8 down
[16] = plasmodial surface anion channel blockers, osmotic lysis – cell-based, P. falciparum Indochina, OD700, 18 h, primary screen (AID 1157); conditions: P. falciparum Indochina infected erythrocytes, osmotic lysis OD700, 18 h; higher = more signal, called active from +8 up or from −8 down
[17] = S6 kinase pathway phospho-S6 level changes – cell-based, A549, cytoblot, luminescence, serum-stimulated, primary screen (AID 1158); conditions: 5 h, higher = more signal;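 also: serum-stimulated A549 lung adenocarcinoma cells; signal is phosphorylated S6 detected by cytoblot immunostaining with HRP secondary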
[18] = target: NADPH oxidase 2 (Homo sapiens) (UniProt P04839); test: compounds shifting NOX2 Amplex Red fluorescence – cell-based, HEK293-NOX2, PMA-stimulated, NOX inhibitor project, primary screen (AID 1159); conditions: 45 min, higher = more signal, called active from +8 up or from −8 down; also: test concentration not given here
[19] = target: NADPH oxidase 4 (Homo sapiens) (UniProt Q9NPH5); test: compounds shifting NOX4 Amplex Red fluorescence – cell-based, HEK293-NOX4, tetracycline-induced, NOX inhibitor project, primary screen (AID 1160); conditions: HEK293-NOX4, Amplex Red H2O2 fluorescence, 45 min; higher = more signal, called active from +8 up or from −8 down
[20] = target: NADPH oxidase 5 (Homo sapiens) (UniProt Q96PH1); test: compounds shifting NOX5 Amplex Red fluorescence – cell-based, HEK293-NOX5, NOX inhibitor project, primary screen (AID 1161); conditions: HEK293-NOX5, ionomycin, 45 min, higher = more signal
Sequence of NADPH oxidase 5 (Homo sapiens) (Q96PH1 whole entry, looked up): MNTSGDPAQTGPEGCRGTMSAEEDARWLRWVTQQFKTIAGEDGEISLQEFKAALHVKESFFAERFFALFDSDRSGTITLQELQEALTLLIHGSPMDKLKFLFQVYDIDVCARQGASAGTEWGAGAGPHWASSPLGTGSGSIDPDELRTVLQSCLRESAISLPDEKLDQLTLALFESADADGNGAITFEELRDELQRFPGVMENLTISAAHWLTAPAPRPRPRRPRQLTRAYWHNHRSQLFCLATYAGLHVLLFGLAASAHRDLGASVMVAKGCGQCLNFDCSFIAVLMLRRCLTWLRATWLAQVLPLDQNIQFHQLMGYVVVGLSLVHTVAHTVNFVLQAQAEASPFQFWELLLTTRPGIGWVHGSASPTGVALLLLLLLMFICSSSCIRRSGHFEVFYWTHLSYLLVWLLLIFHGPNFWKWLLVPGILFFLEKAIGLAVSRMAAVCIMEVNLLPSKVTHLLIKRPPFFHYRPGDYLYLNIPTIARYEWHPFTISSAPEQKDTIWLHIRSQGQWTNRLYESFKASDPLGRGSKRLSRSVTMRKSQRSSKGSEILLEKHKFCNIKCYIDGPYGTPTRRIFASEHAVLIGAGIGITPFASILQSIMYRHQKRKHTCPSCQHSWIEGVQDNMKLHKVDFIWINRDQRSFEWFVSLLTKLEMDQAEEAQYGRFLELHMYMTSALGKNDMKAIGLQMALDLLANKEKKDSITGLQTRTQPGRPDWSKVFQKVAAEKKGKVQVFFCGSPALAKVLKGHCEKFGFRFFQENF

Sequence of NADPH oxidase 2 (Homo sapiens) (P04839 whole entry, looked up): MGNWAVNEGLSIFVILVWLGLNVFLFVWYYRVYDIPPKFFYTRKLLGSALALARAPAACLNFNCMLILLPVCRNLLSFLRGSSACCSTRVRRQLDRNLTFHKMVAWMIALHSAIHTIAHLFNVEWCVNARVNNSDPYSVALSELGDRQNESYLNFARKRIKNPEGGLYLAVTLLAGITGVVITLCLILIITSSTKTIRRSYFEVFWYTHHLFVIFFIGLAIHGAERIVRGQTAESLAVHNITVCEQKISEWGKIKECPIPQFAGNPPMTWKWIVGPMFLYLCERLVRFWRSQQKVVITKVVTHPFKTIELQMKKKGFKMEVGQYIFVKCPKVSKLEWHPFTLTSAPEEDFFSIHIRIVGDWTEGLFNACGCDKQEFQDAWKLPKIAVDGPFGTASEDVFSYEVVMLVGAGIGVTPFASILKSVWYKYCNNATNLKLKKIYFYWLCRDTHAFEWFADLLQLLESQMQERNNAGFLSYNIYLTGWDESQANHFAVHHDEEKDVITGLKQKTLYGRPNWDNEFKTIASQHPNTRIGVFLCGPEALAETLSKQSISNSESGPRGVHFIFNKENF
Sequence of Torsin-1A (Homo sapiens) (O14656 whole entry, looked up): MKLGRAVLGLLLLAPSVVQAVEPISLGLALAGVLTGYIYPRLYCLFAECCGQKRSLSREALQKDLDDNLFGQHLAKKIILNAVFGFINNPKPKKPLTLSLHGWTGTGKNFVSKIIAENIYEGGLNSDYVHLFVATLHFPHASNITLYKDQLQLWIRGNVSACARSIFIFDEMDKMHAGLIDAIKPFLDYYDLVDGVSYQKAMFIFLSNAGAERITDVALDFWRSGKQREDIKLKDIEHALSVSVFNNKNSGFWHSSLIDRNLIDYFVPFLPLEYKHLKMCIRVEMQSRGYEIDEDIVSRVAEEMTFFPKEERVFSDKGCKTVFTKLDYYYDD
Sequence of NADPH oxidase 4 (Homo sapiens) (Q9NPH5 whole entry, looked up): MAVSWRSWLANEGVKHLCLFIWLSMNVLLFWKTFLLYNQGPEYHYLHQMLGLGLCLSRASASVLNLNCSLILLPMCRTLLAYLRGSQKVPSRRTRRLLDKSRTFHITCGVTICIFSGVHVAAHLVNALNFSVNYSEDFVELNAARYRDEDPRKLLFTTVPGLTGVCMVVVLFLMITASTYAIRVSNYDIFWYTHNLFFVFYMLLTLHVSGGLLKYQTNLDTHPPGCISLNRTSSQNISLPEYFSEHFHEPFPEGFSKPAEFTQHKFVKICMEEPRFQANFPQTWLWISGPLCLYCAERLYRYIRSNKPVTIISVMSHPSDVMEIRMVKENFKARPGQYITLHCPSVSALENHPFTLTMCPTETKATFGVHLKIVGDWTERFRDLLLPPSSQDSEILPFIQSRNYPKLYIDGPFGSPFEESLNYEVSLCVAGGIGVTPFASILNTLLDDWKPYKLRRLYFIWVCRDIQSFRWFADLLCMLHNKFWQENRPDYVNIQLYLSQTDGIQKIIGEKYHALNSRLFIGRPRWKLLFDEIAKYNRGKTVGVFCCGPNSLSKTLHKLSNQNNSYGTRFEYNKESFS
Sequence of Streptavidin (Streptomyces avidinii) (P22629 whole entry, looked up): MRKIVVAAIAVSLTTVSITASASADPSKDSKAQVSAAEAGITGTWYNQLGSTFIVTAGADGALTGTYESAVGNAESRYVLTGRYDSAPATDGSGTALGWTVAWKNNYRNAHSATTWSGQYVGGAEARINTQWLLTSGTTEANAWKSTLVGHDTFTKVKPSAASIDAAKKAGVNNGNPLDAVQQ

For `COCCCNC(=O)[C@@]1(Cc2ccccc2)COC(c2ccc(OCCCO)cc2)=N1`, the composite z-score [1] was 0.788, the z-score [2] was -1.02 (inactive) and the z-score [3] was 0.211 (inactive). For the same molecule, the z-score [4] was -0.0808 (inactive), the z-score [5] was 0.347 (inactive) and the composite z-score [6] was -0.207. For the same molecule, the composite z-score [7] was 0.263, the composite z-score [8] was 0.673 and the composite z-score [9] was 0.878. The composite z-score [10] was -0.795, the z-score [11] was 1.76 (inactive) and the composite z-score [12] was 1.1. The z-score [13] was 22 (active), the z-score [14] was 4.97 (inactive) and the z-score [15] was 1.12 (inactive). For the same molecule, the z-score [16] was 1.04 (inactive), the z-score [17] was -0.194 and the z-score [18] was -1.25 (inactive). For the same molecule, the z-score [19] was 1.05 (inactive) and the z-score [20] was -0.909.

With `CC(C)=CCCC(C)=CC(O)C1C=CC2C(=O)N(c3ccccc3)C(=O)C2N1Nc1ccc([N+](=O)[O-])cc1` (stereo not given) the composite z-score [1] was 0.0504, the z-score [2] was -1.72 (inactive) and the z-score [3] was -0.322 (inactive). For the same molecule, the z-score [4] was 0.323 (inactive), the z-score [5] was -0.0578 (inactive) and the composite z-score [6] was 2.06. For the same molecule, the composite z-score [7] was 0.077, the composite z-score [8] was 0.383 and the composite z-score [9] was 1.12. For the same molecule, the composite z-score [10] was 0.821, the z-score [11] was -1.41 (inactive) and the composite z-score [12] was -0.131. The z-score [13] was 8.34 (active), the z-score [14] was 2.3 (inactive) and the z-score [15] was 1.04 (inactive). The z-score [16] was 1.44 (inactive), the z-score [17] was -0.563 and the z-score [18] was -0.381 (inactive). The z-score [19] was -3.41 (inactive) and the z-score [20] was -0.516.

In the case of `CC(C)[Si](C#C[Si](C(C)C)(C(C)C)C(C)C)(O[C@H](C)c1cn(Cc2cccc(Cl)c2)nn1)C(C)C`, the composite z-score [1] is reported as -0.0078, the z-score [2] is reported as -0.219 (inactive) and the z-score [3] is reported as -1.25 (inactive). For the same molecule, the z-score [4] was -0.71 (inactive), the z-score [5] was -0.399 (inactive) and the composite z-score [6] was 0.534. For the same molecule, the composite z-score [7] was -0.101, the composite z-score [8] was 0.781 and the composite z-score [9] was 0.262. The composite z-score [10] was 0.632, the z-score [11] was 2.58 (inactive) and the composite z-score [12] was -0.195. The z-score [13] was 1.23 (inactive), the z-score [14] was 0.881 (inactive) and the z-score [15] was -0.125 (inactive). The z-score [16] was 0.702 (inactive), the z-score [17] was 0.712 and the z-score [18] was 0.501 (inactive). For the same molecule, the z-score [19] was 0.312 (inactive) and the z-score [20] was -0.162.

With `C=CC[C@]1(C(=O)N(C)C)N=C(c2ccc(OCCCO)cc2)O[C@H]1c1ccccc1` the composite z-score [1] was 0.902, the z-score [2] was -4.69 (inactive) and the z-score [3] was -0.87 (inactive). The z-score [4] was -0.38 (inactive), the z-score [5] was -1.19 (inactive) and the composite z-score [6] was 0.197. It also gave a composite z-score [7] of 0.0471, a composite z-score [8] of 0.62 and a composite z-score [9] of 1.27. For the same molecule, the composite z-score [10] was 0.757, the z-score [11] was 1.17 (inactive) and the composite z-score [12] was 0.325. For the same molecule, the z-score [13] was 28.3 (active), the z-score [14] was 17.7 (active) and the z-score [15] was 3.55 (inactive). The z-score [16] was 1.46 (inactive), the z-score [17] was 1.41 and the z-score [18] was -2.39 (inactive). The z-score [19] was -0.252 (inactive) and the z-score [20] was -4.75.

In the case of `CC(C)NC(=O)[C@@]1(Cc2ccccc2I)c2ccccc2C(=O)N(Cc2ccccc2C(F)(F)F)[C@H]1c1ccc(CO)cc1`, the composite z-score [1] is reported as 0.0851, the z-score [2] is reported as -1.7 (inactive) and the z-score [3] is reported as 0.358 (inactive). For the same molecule, the z-score [4] was 0.856 (inactive), the z-score [5] was -0.151 (inactive) and the composite z-score [6] was -0.503. For the same molecule, the composite z-score [7] was 0.225, the composite z-score [8] was -0.158 and the composite z-score [9] was 0.644. For the same molecule, the composite z-score [10] was 0.66, the z-score [11] was 0.267 (inactive) and the composite z-score [12] was 0.243. For the same molecule, the z-score [13] was 5.93 (inactive), the z-score [14] was 1.82 (inactive) and the z-score [15] was 0.602 (inactive). For the same molecule, the z-score [16] was 1.19 (inactive), the z-score [17] was -0.171 and the z-score [18] was 1.12 (inactive). The z-score [19] was -0.213 (inactive) and the z-score [20] was 2.3.
